Most compounds without a hit are left out; they make up all but 1.2% or so of the library.
NCOA2 inhibitor: human SRC2 (NCOA2) inhibition. Q15596. HEK293 GAL4-SRC2 luciferase reporter, luminescence. inhibition, % at 9 µM. 0.17% of 370,000 active;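 active = inhibition above the mean inhibition of all tested compounds plus 3 SD, set per campaign, cut at about 52% in these data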
Efflux pump inh: blocks antifungal efflux pumps in multiplex yeast assay; S. cerevisiae Candida pump triplex, Nile Red efflux; inhibition, % at 10 µM; 0.44% of 330,000 active;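 active = plate passing quality check with inhibition over a set limit, or well fluorescence over plate mean plus 4 SD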;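 note: Nile Red retained in pooled yeast measured as flow cytometry median fluorescence; higher means more Nile Red kept so more efflux inhibition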
SRC3 inh: inhibitors of human steroid receptor coactivator 3 (SRC3); Q9Y6Q9; HEK293 GAL4-SRC3 luciferase reporter, luminescence; inhibition, % at 3.6 µM; 0.17% of 360,000 active; AID 588352;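 active = inhibition above a per-campaign cutoff, the mean of all compounds plus 3 SD, cut at about 60% in these data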;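 note: higher means less SRC3-driven luciferase light from the GAL4 reporter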
NCOA1 inh: human NCOA1 inhibition | 0.12% of 360,000 active | HEK293 GAL4-SRC1 luciferase reporter, luminescence | inhibition, % at 3.6 µM;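 active = inhibition above the campaign mean plus 3 SD, with each screening campaign given its own cutoff, cut at about 60% in these data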
NR2F2 inh: blocks human COUP-TFII nuclear receptor; HEK293T NGFI-A luciferase reporter, luminescence; 0.7% of 370,000 active; P24468; inhibition, % at 8.6 µM;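 active = inhibition above a per-plate cutoff, mean inhibition of test wells between control levels plus 3 SD, cut at about 38% in these data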;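 note: cells cotransfected with COUP-TFII expression vector driving the NGFI-A reporter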
LRH-1 inv ag: suppresses constitutive activity of human LRH-1; O00482; HEK293T StAR-luciferase reporter, LRH-1 transfected, 24 h; inhibition, % at 3.6 µM; 0.13% of 360,000 active;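 active = inhibition above the mean inhibition of all tested compounds plus 3 SD, cut at about 73% in these data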
VP16 Luc counter: VP16 inhibition counter-screen for COUP-TFII. shares compounds with NR2F2 inh. HEK293 Gal4-VP16 luciferase reporter, luminescence. inhibition, % at 8.5 µM. 25% of 2,500 active. AID 687007; in the data active = inhibition above about 13%
NR2F2 inh conf: COUP-TFII (NR2F2) inhibition, confirmation assay; 45% of 2,500 active; HEK293 NGFI-A luciferase reporter, luminescence; AID 687008; inhibition, % at 8.5 µM; shares compounds with NR2F2 inh;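 active = mean inhibition over three repeats above a set limit taken from the earlier primary screen, cut at about 38% in these data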
A number is an active result; i = inactive; nt = no result given; + = active, no number; ! = a repeat was not active.

SMILES	NCOA2 inhibitor	Efflux pump inh	SRC3 inh	NCOA1 inh	NR2F2 inh	LRH-1 inv ag	VP16 Luc counter	NR2F2 inh conf
Cc1ccc(S(=O)(=O)NCc2ccncc2)cc1	i	i	i	i	56.9	i	i	40.3
COc1ccc(-c2noc(CCC(=O)O)n2)cc1	i	i	i	i	i	i	nt	nt
COCc1ccc(C(=O)N2CCC(CCC(=O)Nc3cccc(C)c3)CC2)s1	i	i	i	i	40	i	30	i
CN(C)C(=O)c1ccc(NC(=O)c2cccc(S(=O)(=O)N3CCCCCC3)c2)cc1	i	i	i	i	i	i	nt	nt
COC(=O)c1cc2ccsc2n1Cc1nc(-c2ccc(OC)cc2)oc1C	i	i	i	i	i	i	nt	nt
O=c1cc(-c2ccc(O)cc2)oc2ccc3ccccc3c12	i	i	i	i	55	i	14	46
CN(C)S(=O)(=O)c1cccc(NC(=O)C2Cc3ccccc3CN2C(=O)c2ccco2)c1 (centres undefined)	i	i	i	i	i	i	nt	nt
Clc1ccc2nc(-c3ccc(Cl)nc3)[nH]c2c1	i	i	i	i	i	i	nt	nt
COc1ccc2c(c1)/C(=C\c1cccc(/C=C3/C(=O)Nc4ccc(OC)cc43)n1)C(=O)N2	55	nt	i	i	70	i	75	95
S=C(Nc1cc(Cl)cc(Cl)c1)NC(c1ccccc1)c1ccccc1	nt	nt	nt	nt	57	nt	i	i
Fc1ccc(-n2nnnc2-c2cnc(-c3cccs3)nc2C(F)(F)F)cc1	i	i	i	i	52.9	i	i	38.5
CC(=O)N1CCc2cc(S(=O)(=O)NC3CCN(C(=O)OCc4ccccc4)CC3)ccc21	i	nt	nt	nt	61.5	nt	i	i
COc1ccc(C(=O)NCCNC(=O)c2ccc(C)nc2)cc1	i	i	i	i	i	i	nt	nt
CCN(CC)S(=O)(=O)c1ccc(NC(=O)c2ccc(OCC3CCCO3)cc2)cc1 (centres undefined)	i	i	i	i	61	i	i	49
COc1ccccc1N(C(=O)CN1C(=O)c2ccccc2S1(=O)=O)C(C(=O)NCC1CCCO1)c1ccc(F)cc1 (centres undefined)	i	i	i	i	i	i	nt	nt
CC(C)(C)OC(=O)NC1CCN(c2nc(-c3ccc(Br)cc3)cs2)CC1	nt	nt	nt	nt	38.6	nt	i	i
Cc1c(/C(O)=C2\C(=O)C(=O)N(CCN(C)C)C2c2cccnc2)cnn1-c1ccccc1 (centres undefined)	i	i	i	i	i	i	nt	nt
Cc1c(C(C)NC(=O)c2cc(COc3cccc4cnccc34)on2)cnn1C (centres undefined)	i	i	i	i	55.5	i	i	41.8
Cc1ccc(Cl)cc1N1CCN(C(=O)CN(C2CCCCC2)S(C)(=O)=O)CC1	i	i	i	i	40	i	i	i
Cc1cc(NC(=O)COC(=O)c2c(C)c(C)c(C)c(C)c2C)no1	i	i	i	i	i	i	nt	nt
CCC(C)NC(=S)Nc1ccc(C(=O)OC)cc1 (centres undefined)	i	i	i	i	39.0	i	i	i
Cc1cc(NC(=O)COC(=O)CNS(=O)(=O)c2c(F)cc(F)cc2Br)no1	i	i	i	i	85	i	i	i
CCCCN(c1ccccc1)c1ncnc(N)c1[N+](=O)[O-]	57	i	63	61	52	i	15	i
CC1(C)CC(N2CCCC2)=CC(=[N+]2CCCC2)C1	i	i	i	i	47	i	i	i
O=S(=O)(c1cc(F)ccc1F)N1CCN(c2ncnc3ccccc23)CC1	i	i	i	i	51	i	19	53
SMILES	NCOA2 inhibitor	Efflux pump inh	SRC3 inh	NCOA1 inh	NR2F2 inh	LRH-1 inv ag	VP16 Luc counter	NR2F2 inh conf
COc1ccc(OC)c(C2(O)CSC(=Nc3cccnc3)N2Cc2ccco2)c1 (centres undefined)	i	i	i	i	i	i	nt	nt
COc1cccc(C(=O)NN2CCOCC2)c1	i	i	i	i	i	i	nt	nt
OC(c1ccc(-c2ccccc2)cc1)c1ncc(-c2ccccc2)[nH]1 (centres undefined)	i	nt	i	i	56.5	i	i	i
CCOc1cc(CNc2ccc3c(c2)OCCO3)cc(Br)c1OC	i	i	i	i	51.4	i	i	38.1
CCN1CCN(C(=O)c2cc(COc3c(C)cccc3C)on2)CC1	i	i	i	i	i	i	nt	nt
Cc1ccc(Cl)cc1NC(=O)c1cc(NC(=O)CCCC(=O)O)ccc1N1CCCCC1	i	i	i	i	i	i	nt	nt
CCCNC(=O)c1cc(S(=O)(=O)N2CCc3ccccc32)cn1C	i	i	i	i	44	i	i	i
CCOC(=O)N1CCC(NC(=O)C2CCCN(Cc3nc(-c4cccc(Cl)c4)oc3C)C2)CC1 (centres undefined)	i	i	i	i	48.2	i	i	i
CCOc1ncccc1C(=O)OCC(=O)Nc1cc(S(=O)(=O)N(CC)CC)ccc1C	i	i	i	i	i	i	nt	nt
COc1cccc(CNc2nnnn2C)c1OC	i	i	i	i	i	i	nt	nt
Fc1ccc(NC(=S)NNc2ncc(C(F)(F)F)cc2Cl)c(F)c1	i	i	i	i	57.5	i	19.6	i
COCCN(C(=O)COC(=O)/C=C/c1cccs1)c1c(N)n(Cc2ccccc2)c(=O)[nH]c1=O	i	i	i	i	i	i	nt	nt
C/C(=N\Nc1cc(N2CCOCC2)nc(C)n1)c1cccc([N+](=O)[O-])c1	i	i	i	i	i	i	nt	nt
CC1(C)CC(N2CCN(Cc3ccccc3)CC2)=CC(=[N+]2CCCCC2)C1	i	i	i	i	53	i	i	i
CCOc1ccc(S(=O)(=O)NCc2ccncc2)cc1	i	i	i	i	70.2	i	i	62.8
Cc1ccc2oc(/N=C(\N)NC(=O)C(C)(C)C)nc2c1	80.9	i	86.3	82.8	93.1	83.4	88.2	104.8
COc1ccc(C(=O)N/N=C(\C)c2ccccn2)cc1OC	i	i	i	i	i	i	nt	nt
CCCc1[nH]n(-c2ccc([N+](=O)[O-])cc2)c(=O)c1C=NCCc1c[nH]c2ccccc12	i	i	i	i	i	i	nt	nt
Nc1ccc(-c2nc3ccc(N)cc3[nH]2)cc1	i	i	i	i	i	i	nt	nt
Cc1ccc(Cl)cc1N1CCN(C(=O)COc2ccc(S(=O)(=O)NC(C)C)cc2)CC1	i	i	i	i	38	i	i	39
CC(C)C(Sc1nc(-c2ccccc2)cc(-c2ccccc2)c1C#N)C(=O)O (centres undefined)	i	i	i	i	38	i	i	i
CCNc1nc(-c2sc(NC(=O)C(C)(C)C)nc2C)c(-n2cc(-c3ccccc3)nn2)s1	i	nt	nt	nt	66.0	i	i	41.0
COc1ccc(N(CC(=O)N2CCOCC2)S(C)(=O)=O)c(OC)c1	i	i	i	i	i	i	nt	nt

Source: PubChem (several laboratories)
